In ChEMBL document CHEMBL3988442, “University of Dundee, Small-Polar-MMV Screening Library” (2021) one finds Percent Effect data, which are given here for 10 molecules.

In assay [1] the target is T1, Aspartate--tRNA(Asp/Asn) ligase (Mycobacterium tuberculosis (strain ATCC 25618 / H37Rv)) (UniProt P9WFW3). Further: in the data most compounds retested in dose-response had high values.
T1 sequence (whole entry): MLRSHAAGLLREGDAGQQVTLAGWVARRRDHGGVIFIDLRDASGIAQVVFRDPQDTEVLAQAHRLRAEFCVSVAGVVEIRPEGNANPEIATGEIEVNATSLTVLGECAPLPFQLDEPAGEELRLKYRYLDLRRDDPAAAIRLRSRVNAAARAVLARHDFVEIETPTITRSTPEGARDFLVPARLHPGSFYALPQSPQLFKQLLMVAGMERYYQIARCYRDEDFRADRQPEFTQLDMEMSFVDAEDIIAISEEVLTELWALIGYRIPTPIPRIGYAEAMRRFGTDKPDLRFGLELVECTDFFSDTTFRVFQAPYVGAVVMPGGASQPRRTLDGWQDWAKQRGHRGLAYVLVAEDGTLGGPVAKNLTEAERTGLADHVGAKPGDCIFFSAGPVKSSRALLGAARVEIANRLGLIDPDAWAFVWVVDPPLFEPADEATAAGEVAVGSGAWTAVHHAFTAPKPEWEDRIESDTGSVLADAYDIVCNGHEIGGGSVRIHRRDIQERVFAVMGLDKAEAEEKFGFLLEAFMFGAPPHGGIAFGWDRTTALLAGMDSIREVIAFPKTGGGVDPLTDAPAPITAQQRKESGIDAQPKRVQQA
As to the kind of experiment: Assay for Asp RNA synthetase-1 from Mycobacterium tuberculosis. Conditions: 30 µM. In kind it is functional. Also noted: scale not given: direction of the effect not stated beside the values.

In assay [2] the target is Shiga toxin 2 (Escherichia coli O157:H7) (UniProt P09385+P09386). As to the kind of experiment: E. coli 0.157:H7 Shiga Toxin SOP - stx2 screening assay. In kind it is functional. Also noted: scale not given: direction of the effect not stated beside the values. To be noted: 30 µM.

For the molecule `Cn1ccnc1CN1CCOCC(Cc2ccccn2)C1` (stereo not given), the Percent Effect is -1.22% in assay [1] and 17.1% in assay [2].
For `Cn1cccc1C(=O)N1CC[C@H]2C[C@@H](c3ccncn3)O[C@@H]2C1` the same measures were -6.89% and 7.29%.
For `O=C(COCC1CC1)N1CCCC(n2cccn2)C1` (stereo not given) the same measures were 4.67% and -15.2%.
For `CCSc1ccc(C(=O)Nc2c(C)nn(C(C)C)c2C)cn1` the same measures were -2.39% and -37.7%.
As for `Cc1nc(C)n(CC2CCCN(Cc3nnc(C(C)(C)C)o3)C2)n1` (stereo not given), the figures for the Percent Effect in assay [1] and in assay [2] were 1.32% and 1.5%, respectively.
For `CS(=O)(=O)N1CCCCCC1C1CCN(c2ncccn2)CC1` (stereo not given) the same measures were -3.75% and 24.4%.
For `CCc1nc(CCNC(=O)C2CCOC2)sc1C` (stereo not given), the Percent Effect in assay [1] is -2.83%; in assay [2], 30.6%.
For `CCC1=N[C@@]2(CC[C@@H]3CN(CC(=O)N(C)C)C[C@@H]32)C(=O)N1CC1CC1` the same measures were -4.18% and -27.3%.
For `Cc1cnn(CC2CCCN2C(=O)CCc2c(C)noc2Cl)c1` (stereo not given) the same measures were 2.73% and -4.86%.
For `Cc1nc(C2CCCN(C(=O)c3cnn(C(C)(C)C)c3)C2)no1` (stereo not given) the same measures were -4.47% and -34.6%.
